# ChEMBL document CHEMBL1961873, “Compounds: GSK PKIS; Assays: Nanosyn kinase panel” (2012)
# Columns and labels:
# [1] = target: Sphingosine kinase 1 (Homo sapiens) (UniProt Q9NYA1); conditions: at 1 µM;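 also: mean SPHK1 inhibition value reported from the GSK PKIS kinase panel screen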
# [2] = target: T1, Sphingosine kinase 2 (Homo sapiens) (UniProt Q9NRA0); conditions: at 0.1 µM
# T1 sequence (whole entry): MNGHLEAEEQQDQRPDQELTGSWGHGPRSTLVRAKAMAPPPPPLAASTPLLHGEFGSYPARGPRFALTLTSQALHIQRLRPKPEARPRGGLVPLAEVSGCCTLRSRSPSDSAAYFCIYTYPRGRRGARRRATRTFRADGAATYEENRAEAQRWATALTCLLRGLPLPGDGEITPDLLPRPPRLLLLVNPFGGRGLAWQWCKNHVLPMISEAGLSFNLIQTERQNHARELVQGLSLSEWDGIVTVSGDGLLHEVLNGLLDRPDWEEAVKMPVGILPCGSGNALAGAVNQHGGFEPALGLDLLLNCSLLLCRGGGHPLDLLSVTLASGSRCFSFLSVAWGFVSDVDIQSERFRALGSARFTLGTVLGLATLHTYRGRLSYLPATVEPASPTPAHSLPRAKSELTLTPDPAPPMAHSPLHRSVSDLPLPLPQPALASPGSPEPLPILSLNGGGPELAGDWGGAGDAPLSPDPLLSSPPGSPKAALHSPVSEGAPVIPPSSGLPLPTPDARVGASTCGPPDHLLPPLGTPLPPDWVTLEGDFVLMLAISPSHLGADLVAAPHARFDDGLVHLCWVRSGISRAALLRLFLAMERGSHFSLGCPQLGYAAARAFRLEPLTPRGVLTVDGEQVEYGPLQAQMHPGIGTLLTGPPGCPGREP
# [3] = target: T1, Sphingosine kinase 2 (Homo sapiens); conditions: at 1 µM
# [4] = target: Casein kinase II subunit alpha (Homo sapiens) (UniProt P68400); conditions: at 0.1 µM
# [5] = target: Casein kinase II subunit alpha (Homo sapiens) (UniProt P68400); conditions: at 1 µM
# [6] = target: T2, Inhibitor of nuclear factor kappa-B kinase subunit alpha (Homo sapiens) (UniProt O15111); conditions: at 0.1 µM
# T2 sequence (whole entry): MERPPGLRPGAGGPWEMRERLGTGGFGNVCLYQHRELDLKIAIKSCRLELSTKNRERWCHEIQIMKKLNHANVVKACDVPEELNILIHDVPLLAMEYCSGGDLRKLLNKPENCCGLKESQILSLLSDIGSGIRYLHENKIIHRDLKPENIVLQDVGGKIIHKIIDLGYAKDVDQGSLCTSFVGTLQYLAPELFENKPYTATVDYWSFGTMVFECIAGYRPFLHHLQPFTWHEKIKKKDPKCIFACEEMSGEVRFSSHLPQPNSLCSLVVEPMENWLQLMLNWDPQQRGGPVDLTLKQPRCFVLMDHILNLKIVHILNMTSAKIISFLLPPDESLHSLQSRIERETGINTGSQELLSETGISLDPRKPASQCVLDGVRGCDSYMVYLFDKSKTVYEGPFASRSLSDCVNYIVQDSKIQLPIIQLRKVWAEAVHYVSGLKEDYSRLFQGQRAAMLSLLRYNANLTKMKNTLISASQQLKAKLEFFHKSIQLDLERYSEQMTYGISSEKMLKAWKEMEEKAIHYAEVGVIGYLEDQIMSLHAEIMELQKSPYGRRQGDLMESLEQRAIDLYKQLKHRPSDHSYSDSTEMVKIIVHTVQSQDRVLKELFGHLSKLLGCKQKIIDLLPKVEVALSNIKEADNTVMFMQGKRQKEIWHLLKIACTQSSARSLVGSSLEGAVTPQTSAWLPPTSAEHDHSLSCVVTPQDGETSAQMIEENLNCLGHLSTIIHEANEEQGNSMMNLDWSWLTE
# [7] = target: T2, Inhibitor of nuclear factor kappa-B kinase subunit alpha (Homo sapiens); conditions: at 1 µM
# [8] = target: T3, Inhibitor of nuclear factor kappa-B kinase subunit beta (Homo sapiens) (UniProt O14920); conditions: at 0.1 µM
# T3 sequence (whole entry): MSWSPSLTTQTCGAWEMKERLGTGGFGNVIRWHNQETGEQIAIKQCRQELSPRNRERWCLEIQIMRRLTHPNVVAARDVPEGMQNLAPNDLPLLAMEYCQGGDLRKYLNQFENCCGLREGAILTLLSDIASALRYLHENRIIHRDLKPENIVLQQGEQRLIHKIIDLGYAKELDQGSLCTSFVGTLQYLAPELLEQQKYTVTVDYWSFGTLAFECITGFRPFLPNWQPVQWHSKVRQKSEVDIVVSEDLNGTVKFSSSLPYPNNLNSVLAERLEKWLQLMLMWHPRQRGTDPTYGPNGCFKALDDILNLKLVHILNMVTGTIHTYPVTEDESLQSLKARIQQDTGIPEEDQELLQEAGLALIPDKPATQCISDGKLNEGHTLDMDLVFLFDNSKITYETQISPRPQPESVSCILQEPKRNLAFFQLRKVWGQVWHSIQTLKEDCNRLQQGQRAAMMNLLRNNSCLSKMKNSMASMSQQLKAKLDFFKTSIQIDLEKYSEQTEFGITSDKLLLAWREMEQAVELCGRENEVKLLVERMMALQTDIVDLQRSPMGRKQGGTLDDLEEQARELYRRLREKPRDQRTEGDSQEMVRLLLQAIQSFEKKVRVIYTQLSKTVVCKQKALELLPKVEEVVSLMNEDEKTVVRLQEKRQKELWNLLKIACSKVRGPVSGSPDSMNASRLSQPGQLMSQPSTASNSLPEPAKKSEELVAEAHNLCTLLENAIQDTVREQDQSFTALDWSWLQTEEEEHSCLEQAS
# [9] = target: T3, Inhibitor of nuclear factor kappa-B kinase subunit beta (Homo sapiens); conditions: at 1 µM
# [10] = target: T4, Inhibitor of nuclear factor kappa-B kinase subunit epsilon (Homo sapiens) (UniProt Q14164); conditions: at 0.1 µM
# T4 sequence (whole entry): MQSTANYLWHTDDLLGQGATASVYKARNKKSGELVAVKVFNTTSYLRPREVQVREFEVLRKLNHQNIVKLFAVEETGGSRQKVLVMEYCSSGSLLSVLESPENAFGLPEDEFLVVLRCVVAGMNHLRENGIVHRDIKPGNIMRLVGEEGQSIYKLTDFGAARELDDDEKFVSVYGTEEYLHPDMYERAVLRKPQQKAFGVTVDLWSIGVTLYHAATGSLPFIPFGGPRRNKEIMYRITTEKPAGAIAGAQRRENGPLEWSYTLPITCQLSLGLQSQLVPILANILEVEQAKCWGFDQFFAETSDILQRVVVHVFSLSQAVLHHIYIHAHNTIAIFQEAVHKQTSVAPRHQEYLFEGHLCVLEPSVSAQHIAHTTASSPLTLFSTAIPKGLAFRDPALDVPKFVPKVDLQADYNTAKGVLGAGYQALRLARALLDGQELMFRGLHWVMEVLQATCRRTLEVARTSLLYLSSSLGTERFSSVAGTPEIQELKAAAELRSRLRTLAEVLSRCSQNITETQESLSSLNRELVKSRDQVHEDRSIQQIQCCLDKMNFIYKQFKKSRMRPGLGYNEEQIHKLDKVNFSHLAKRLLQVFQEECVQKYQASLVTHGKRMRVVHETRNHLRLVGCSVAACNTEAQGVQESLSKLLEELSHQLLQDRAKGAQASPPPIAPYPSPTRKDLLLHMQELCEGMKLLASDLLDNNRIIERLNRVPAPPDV
# [11] = target: T4, Inhibitor of nuclear factor kappa-B kinase subunit epsilon (Homo sapiens); conditions: at 1 µM
# [12] = target: T5, Serine/threonine-protein kinase Nek1 (Homo sapiens) (UniProt Q96PY6); conditions: at 0.1 µM
# T5 sequence (whole entry): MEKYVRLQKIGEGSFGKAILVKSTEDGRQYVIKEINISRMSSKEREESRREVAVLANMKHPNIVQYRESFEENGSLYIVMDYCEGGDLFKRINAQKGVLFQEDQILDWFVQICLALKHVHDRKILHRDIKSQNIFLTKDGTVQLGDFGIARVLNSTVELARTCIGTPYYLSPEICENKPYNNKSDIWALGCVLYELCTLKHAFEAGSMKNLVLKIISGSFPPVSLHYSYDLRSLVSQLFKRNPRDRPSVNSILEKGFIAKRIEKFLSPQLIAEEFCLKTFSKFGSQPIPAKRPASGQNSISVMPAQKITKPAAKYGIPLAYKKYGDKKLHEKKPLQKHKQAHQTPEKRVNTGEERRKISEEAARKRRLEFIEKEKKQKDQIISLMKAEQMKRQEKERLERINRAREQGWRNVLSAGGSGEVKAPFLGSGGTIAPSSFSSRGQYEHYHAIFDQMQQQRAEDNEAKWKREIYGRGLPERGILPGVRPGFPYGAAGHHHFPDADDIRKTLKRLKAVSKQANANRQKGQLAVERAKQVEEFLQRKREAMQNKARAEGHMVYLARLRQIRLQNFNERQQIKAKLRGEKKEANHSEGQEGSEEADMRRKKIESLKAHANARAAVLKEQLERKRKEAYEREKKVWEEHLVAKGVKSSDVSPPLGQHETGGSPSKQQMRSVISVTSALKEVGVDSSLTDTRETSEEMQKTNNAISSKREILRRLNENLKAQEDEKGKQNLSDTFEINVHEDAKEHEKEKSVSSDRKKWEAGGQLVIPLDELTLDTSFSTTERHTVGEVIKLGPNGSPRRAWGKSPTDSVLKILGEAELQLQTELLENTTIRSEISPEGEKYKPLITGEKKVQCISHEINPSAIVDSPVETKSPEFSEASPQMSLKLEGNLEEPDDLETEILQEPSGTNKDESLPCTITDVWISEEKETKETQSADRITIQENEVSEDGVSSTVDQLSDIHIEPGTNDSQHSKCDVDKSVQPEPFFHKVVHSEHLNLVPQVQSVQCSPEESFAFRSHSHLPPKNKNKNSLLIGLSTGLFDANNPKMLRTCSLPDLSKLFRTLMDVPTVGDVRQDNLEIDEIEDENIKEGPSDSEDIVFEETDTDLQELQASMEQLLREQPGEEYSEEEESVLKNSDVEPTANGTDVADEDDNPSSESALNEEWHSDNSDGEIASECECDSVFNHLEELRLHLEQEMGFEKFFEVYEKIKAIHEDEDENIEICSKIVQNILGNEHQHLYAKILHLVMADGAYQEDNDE
# [13] = target: T5, Serine/threonine-protein kinase Nek1 (Homo sapiens); conditions: at 1 µM
# [14] = target: T6, Serine/threonine-protein kinase Nek2 (Homo sapiens) (UniProt P51955); conditions: at 0.1 µM
# T6 sequence (whole entry): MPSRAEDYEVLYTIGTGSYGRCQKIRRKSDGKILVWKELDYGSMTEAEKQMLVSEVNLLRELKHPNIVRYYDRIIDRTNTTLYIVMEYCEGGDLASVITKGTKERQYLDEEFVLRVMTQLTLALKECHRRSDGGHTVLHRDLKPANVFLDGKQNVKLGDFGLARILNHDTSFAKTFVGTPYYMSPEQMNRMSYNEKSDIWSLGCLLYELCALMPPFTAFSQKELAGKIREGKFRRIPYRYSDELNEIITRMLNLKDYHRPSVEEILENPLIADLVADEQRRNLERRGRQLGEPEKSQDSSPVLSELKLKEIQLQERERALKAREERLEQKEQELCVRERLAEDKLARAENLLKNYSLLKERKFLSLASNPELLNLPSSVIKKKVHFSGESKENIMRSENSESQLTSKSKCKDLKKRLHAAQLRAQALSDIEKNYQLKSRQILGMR
# [15] = target: T6, Serine/threonine-protein kinase Nek2 (Homo sapiens); conditions: at 1 µM
# [16] = target: Serine/threonine-protein kinase Nek6 (Homo sapiens) (UniProt Q9HC98); conditions: at 0.1 µM
# [17] = target: Serine/threonine-protein kinase Nek6 (Homo sapiens) (UniProt Q9HC98); conditions: at 1 µM
# [18] = target: Serine/threonine-protein kinase Nek7 (Homo sapiens) (UniProt Q8TDX7); conditions: at 0.1 µM
# [19] = target: Serine/threonine-protein kinase Nek7 (Homo sapiens) (UniProt Q8TDX7); conditions: at 1 µM
# [20] = target: T7, Serine/threonine-protein kinase Nek9 (Homo sapiens) (UniProt Q8TD19); conditions: at 0.1 µM;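 also: reported value is the mean percent inhibition of NEK9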
# T7 sequence (whole entry): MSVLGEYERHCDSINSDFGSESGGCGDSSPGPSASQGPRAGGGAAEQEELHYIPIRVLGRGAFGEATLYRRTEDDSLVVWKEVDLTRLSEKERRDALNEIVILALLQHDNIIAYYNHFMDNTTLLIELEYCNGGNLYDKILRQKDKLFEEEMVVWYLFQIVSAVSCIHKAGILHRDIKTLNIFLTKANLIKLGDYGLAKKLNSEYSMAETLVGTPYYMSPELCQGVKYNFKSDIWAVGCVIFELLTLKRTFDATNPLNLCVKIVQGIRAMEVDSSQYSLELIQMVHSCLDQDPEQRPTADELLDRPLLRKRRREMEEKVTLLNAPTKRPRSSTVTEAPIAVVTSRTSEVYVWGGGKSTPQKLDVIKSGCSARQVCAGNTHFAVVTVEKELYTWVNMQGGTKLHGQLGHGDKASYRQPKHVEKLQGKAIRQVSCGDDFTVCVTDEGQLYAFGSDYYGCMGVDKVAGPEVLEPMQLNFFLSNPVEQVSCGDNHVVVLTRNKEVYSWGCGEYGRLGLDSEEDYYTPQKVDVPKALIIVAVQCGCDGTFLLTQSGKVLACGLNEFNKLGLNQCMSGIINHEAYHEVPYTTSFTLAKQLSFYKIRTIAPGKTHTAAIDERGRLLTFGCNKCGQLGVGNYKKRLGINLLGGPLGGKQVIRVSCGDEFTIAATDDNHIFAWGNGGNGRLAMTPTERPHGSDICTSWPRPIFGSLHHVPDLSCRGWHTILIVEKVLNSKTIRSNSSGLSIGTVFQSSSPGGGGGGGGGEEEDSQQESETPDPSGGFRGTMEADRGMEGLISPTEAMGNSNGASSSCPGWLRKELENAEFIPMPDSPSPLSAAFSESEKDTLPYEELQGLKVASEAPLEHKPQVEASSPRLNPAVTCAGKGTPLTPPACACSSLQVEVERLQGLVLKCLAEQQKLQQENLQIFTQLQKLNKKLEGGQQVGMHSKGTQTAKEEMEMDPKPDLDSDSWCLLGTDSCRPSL
# Sequence of Serine/threonine-protein kinase Nek7 (Homo sapiens) (Q8TDX7 whole entry, looked up): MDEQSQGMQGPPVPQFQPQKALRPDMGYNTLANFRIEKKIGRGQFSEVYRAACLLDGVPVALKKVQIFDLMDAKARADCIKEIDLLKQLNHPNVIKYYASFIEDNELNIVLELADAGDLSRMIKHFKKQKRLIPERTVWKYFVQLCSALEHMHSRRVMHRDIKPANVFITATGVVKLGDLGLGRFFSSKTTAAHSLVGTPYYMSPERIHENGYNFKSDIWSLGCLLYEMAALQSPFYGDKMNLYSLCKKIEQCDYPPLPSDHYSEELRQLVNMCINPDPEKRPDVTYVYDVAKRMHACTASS
# Sequence of Serine/threonine-protein kinase Nek6 (Homo sapiens) (Q9HC98 whole entry): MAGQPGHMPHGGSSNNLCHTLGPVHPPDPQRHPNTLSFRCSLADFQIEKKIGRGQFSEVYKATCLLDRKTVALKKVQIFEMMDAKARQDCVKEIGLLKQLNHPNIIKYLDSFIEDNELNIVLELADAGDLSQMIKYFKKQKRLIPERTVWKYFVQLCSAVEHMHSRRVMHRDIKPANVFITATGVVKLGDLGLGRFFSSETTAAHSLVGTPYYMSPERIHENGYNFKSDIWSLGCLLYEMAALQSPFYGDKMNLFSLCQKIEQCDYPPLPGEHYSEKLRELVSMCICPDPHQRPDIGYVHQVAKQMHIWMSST
# Sequence of Casein kinase II subunit alpha (Homo sapiens) (P68400 whole entry, looked up): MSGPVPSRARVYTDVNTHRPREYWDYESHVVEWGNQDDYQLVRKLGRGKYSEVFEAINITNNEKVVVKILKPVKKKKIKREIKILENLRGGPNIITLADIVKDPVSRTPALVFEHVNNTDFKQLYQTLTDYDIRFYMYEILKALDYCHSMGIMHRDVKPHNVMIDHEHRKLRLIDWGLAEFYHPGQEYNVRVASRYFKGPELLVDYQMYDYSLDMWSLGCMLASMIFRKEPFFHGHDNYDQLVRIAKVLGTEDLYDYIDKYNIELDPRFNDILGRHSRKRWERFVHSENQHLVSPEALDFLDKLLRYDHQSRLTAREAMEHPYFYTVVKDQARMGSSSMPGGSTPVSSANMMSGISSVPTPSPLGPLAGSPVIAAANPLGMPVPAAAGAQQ
# Sequence of Sphingosine kinase 1 (Homo sapiens) (Q9NYA1 whole entry): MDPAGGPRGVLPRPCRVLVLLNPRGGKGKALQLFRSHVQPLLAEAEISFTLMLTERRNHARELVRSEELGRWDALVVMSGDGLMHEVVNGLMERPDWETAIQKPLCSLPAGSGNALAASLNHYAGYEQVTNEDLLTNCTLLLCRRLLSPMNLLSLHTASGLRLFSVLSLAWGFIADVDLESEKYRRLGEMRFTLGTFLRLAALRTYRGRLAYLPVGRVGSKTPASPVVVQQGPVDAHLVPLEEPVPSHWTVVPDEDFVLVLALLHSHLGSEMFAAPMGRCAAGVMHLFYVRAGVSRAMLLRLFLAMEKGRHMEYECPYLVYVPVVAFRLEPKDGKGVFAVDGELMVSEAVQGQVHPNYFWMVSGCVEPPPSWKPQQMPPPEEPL
smiles,measurement,setting,value
CS(=O)(=O)CCNCc1ccc(-c2ccc3ncnc(Nc4ccc(OCc5cccc(C(F)(F)F)c5)cc4)c3c2)o1,inhibition,[1],0.32%
same,inhibition,[2],0.1%
same,inhibition,[3],0.04%
same,inhibition,[4],5.1%
same,inhibition,[5],4.66%
same,inhibition,[6],3.34%
same,inhibition,[7],4.53%
same,inhibition,[8],4.47%
same,inhibition,[9],8.68%
same,inhibition,[10],4.74%
same,inhibition,[11],4.77%
same,inhibition,[12],3.08%
same,inhibition,[13],8.21%
same,inhibition,[14],7.25%
same,inhibition,[15],6.57%
same,inhibition,[16],0.78%
same,inhibition,[17],4.95%
same,inhibition,[18],2.96%
same,inhibition,[19],7.52%
same,inhibition,[20],4.02%
